This is one part of a sample in which the strongest signals are shown more often than they occur.
Assays:
Experiment in all cases: glycan array binding signal (z-score within array); higher = stronger binding
Conditions in all cases: glycan notation: IUPAC condensed, linker removed
GlcA(b1-3)GlcNAc = biological target: GlcA(b1-3)GlcNAc
Outline: (§1)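 Glycan array data came from 3228 arrays in the Consortium for Functional Glycomics database, and only arrays with an available protein sequence were kept. Glycan names were put into IUPAC-condensed notation, and columns mapping to the same glycan were averaged. The binding signal is a within-array Z-score, averaged across arrays of one protein sequence run at different concentrations or buffers and across linkers. A negative Z-score can be read as non-binding.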

GlcA(b1-6)Gal = biological target: GlcA(b1-6)Gal
Outline: as §1

[1] = biological target: GlcNAc(a1-4)Gal(b1-4)GlcNAc(b1-3)Gal(b1-4)GlcNAc
Outline: as §1

[2] = biological target: GlcNAc(a1-6)Gal(b1-4)GlcNAc
Outline: as §1

[3] = biological target: GlcNAc(b1-3)Gal(b1-4)GlcNAc(b1-2)Man(a1-3)[GlcNAc(b1-3)Gal(b1-4)GlcNAc(b1-2)Man(a1-6)]Man(b1-4)GlcNAc(b1-4)GlcNAc
Outline: as §1

[4] = biological target: GlcNAc(b1-3)Gal(b1-4)GlcNAc(b1-3)Gal(b1-4)GlcNAc(b1-3)Gal(b1-4)GlcNAc(b1-2)[GlcNAc(b1-3)Gal(b1-4)GlcNAc(b1-3)Gal(b1-4)GlcNAc(b1-3)Gal(b1-4)GlcNAc(b1-6)]Man(a1-6)[GlcNAc(b1-3)Gal(b1-4)GlcNAc(b1-3)Gal(b1-4)GlcNAc(b1-3)Gal(b1-4)GlcNAc(b1-2)Man(a1-3)]Man(b1-4)GlcNAc(b1-4)[Fuc(a1-6)]GlcNAc
Outline: as §1

[5] = biological target: GlcNAc(b1-3)Gal(b1-4)GlcNAc(b1-3)Gal(b1-4)GlcNAc(b1-3)Gal(b1-4)GlcNAc(b1-3)Gal(b1-4)GlcNAc(b1-2)[GlcNAc(b1-3)Gal(b1-4)GlcNAc(b1-3)Gal(b1-4)GlcNAc(b1-3)Gal(b1-4)GlcNAc(b1-3)Gal(b1-4)GlcNAc(b1-6)]Man(a1-6)[GlcNAc(b1-3)Gal(b1-4)GlcNAc(b1-3)Gal(b1-4)GlcNAc(b1-3)Gal(b1-4)GlcNAc(b1-3)Gal(b1-4)GlcNAc(b1-2)Man(a1-3)]Man(b1-4)GlcNAc(b1-4)[Fuc(a1-6)]GlcNAc
Outline: as §1

[6] = biological target: GlcNAc(b1-3)Gal(b1-4)GlcNAc(b1-3)[GlcNAc(b1-3)Gal(b1-4)GlcNAc(b1-3)]GalNAc
Outline: as §1

[7] = biological target: GlcNAc(b1-3)Gal(b1-4)GlcNAc(b1-6)[GlcNAc(b1-3)]Gal(b1-4)GlcNAc
Outline: as §1

GlcNAc(b1-3)GalNAc = biological target: GlcNAc(b1-3)GalNAc
Outline: as §1

GlcNAc(b1-6)GalNAc = biological target: GlcNAc(b1-6)GalNAc
Outline: as §1

Kdn(a2-3)Gal(b1-3)GalNAc = biological target: Kdn(a2-3)Gal(b1-3)GalNAc
Outline: as §1

[8] = biological target: Man(a1-3)[Man(a1-6)]Man(a1-6)[Man(a1-3)]Man
Outline: as §1

[9] = biological target: Man(a1-3)[Man(a1-6)]Man(a1-6)[Man(a1-3)]Man(b1-4)GlcNAc(b1-4)GlcNAc
Outline: as §1

[10] = biological target: Man(a1-3)[Man(a1-6)]Man(b1-4)GlcNAc(b1-4)GlcNAc
Outline: as §1

Neu5Ac(a2-3)Gal = biological target: Neu5Ac(a2-3)Gal
Outline: as §1

[11] = biological target: Neu5Ac(a2-3)Gal(b1-4)GlcNAc(b1-3)Gal(b1-4)GlcNAc(b1-3)[Neu5Ac(a2-3)Gal(b1-4)GlcNAc(b1-3)Gal(b1-4)GlcNAc(b1-6)]GalNAc
Outline: as §1

[12] = biological target: Neu5Ac(a2-3)Gal(b1-4)GlcNAc(b1-3)Gal(b1-4)[Fuc(a1-3)]GlcNAc
Outline: as §1

[13] = biological target: Neu5Ac(a2-3)Gal(b1-4)[Fuc(a1-3)]GlcNAc(b1-3)GalNAc
Outline: as §1

[14] = biological target: Neu5Ac(a2-3)GalNAc(b1-4)GlcNAc
Outline: as §1

[15] = biological target: Neu5Ac(a2-6)Gal(b1-4)GlcNAc(b1-2)Man
Outline: as §1

[16] = biological target: Neu5Ac(a2-6)Gal(b1-4)GlcNAc(b1-2)Man(a1-6)[Gal(b1-4)GlcNAc(b1-2)Man(a1-3)]Man(b1-4)GlcNAc(b1-4)GlcNAc
Outline: as §1

[17] = biological target: Neu5Ac(a2-6)Gal(b1-4)GlcNAc(b1-2)Man(a1-6)[GlcNAc(b1-2)Man(a1-3)]Man(b1-4)GlcNAc(b1-4)GlcNAc
Outline: as §1

[18] = biological target: Neu5Ac(a2-6)Gal(b1-4)GlcNAc(b1-3)Gal(b1-4)GlcNAc(b1-2)Man(a1-3)[Neu5Ac(a2-6)Gal(b1-4)GlcNAc(b1-3)Gal(b1-4)GlcNAc(b1-2)Man(a1-6)]GalNAc
Outline: as §1

[19] = biological target: Neu5Ac(a2-6)Gal(b1-4)GlcNAc(b1-3)Gal(b1-4)GlcNAc(b1-3)[Neu5Ac(a2-6)Gal(b1-4)GlcNAc(b1-3)Gal(b1-4)GlcNAc(b1-6)]GalNAc
Outline: as §1

[20] = biological target: Neu5Ac(a2-6)Gal(b1-4)GlcNAc(b1-6)[Gal(b1-3)GlcNAc(b1-3)]Gal(b1-4)Glc
Outline: as §1

[21] = biological target: Neu5Gc(a2-3)Gal(b1-3)GlcNAc
Outline: as §1

[22] = biological target: Neu5Gc(a2-8)Neu5Gc(a2-3)Gal(b1-4)GlcNAc
Outline: as §1

B1: HFR-3 (Triticum aestivum) (protein)
chain: MKGLLLCALALAFAAVTTHAQLQSCPTRCGKQADGMECPNNLCCSKDGYCGLGVDYCSAGAGCQSGACYDNKICGAQANGTLCRNNHCCSSGGRCGYGREYCSNGCQGGPCWADLKCGHLDNGKLCPNNLCCSQYGYCGLGPEFCGTGCQNGACSTDKPCGNKANGAPCTNNYCCSQYGSCGLGKDYCGTGCQNGACN
- glycan array binding signal (z-score) (GlcA(b1-3)GlcNAc): 0.799
- glycan array binding signal (z-score) (GlcA(b1-6)Gal): -0.641
- glycan array binding signal (z-score) [1]: 0.598
- glycan array binding signal (z-score) [2]: -0.582
- glycan array binding signal (z-score) [3]: 0.65
- glycan array binding signal (z-score) [4]: 2.43
- glycan array binding signal (z-score) [5]: 1.15
- glycan array binding signal (z-score) [6]: 0.04
- glycan array binding signal (z-score) [7]: -1.09
- glycan array binding signal (z-score) (GlcNAc(b1-3)GalNAc): 2.18
- glycan array binding signal (z-score) (GlcNAc(b1-6)GalNAc): -0.591
- glycan array binding signal (z-score) (Kdn(a2-3)Gal(b1-3)GalNAc): 2.75
- glycan array binding signal (z-score) [8]: 2.17
- glycan array binding signal (z-score) [9]: 3.89
- glycan array binding signal (z-score) [10]: 0.828
- glycan array binding signal (z-score) (Neu5Ac(a2-3)Gal): -0.367
- glycan array binding signal (z-score) [11]: 0.555
- glycan array binding signal (z-score) [12]: -0.597
- glycan array binding signal (z-score) [13]: -0.052
- glycan array binding signal (z-score) [14]: 1.18
- glycan array binding signal (z-score) [15]: 0.755
- glycan array binding signal (z-score) [16]: -0.801
- glycan array binding signal (z-score) [17]: -0.077
- glycan array binding signal (z-score) [18]: 0.189
- glycan array binding signal (z-score) [19]: 0.943
- glycan array binding signal (z-score) [20]: -0.251
- glycan array binding signal (z-score) [21]: -0.969
- glycan array binding signal (z-score) [22]: -0.961
